Counter-ions that a name gives are not always drawn.
Tested on: MDA-MB-468
Assay: phospho-S6 immunofluorescence (DAPI-normalised), per-plate z-score; higher = higher phospho-S6 signal (less pathway suppression)
Settings: 24 h
Method: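 GPCR-targeted compound library (MedChemExpress HY-L006) tested on MDA-MB-468 PTEN-null TNBC cells in 384-well plates at 0.1, 1 or 10 uM, combined with vehicle, GDC0941 450 nM or lapatinib 1 uM, for 24 h. Phospho-S6 (S240/244) immunofluorescence normalised to DAPI and expressed as a per-plate z-score; values are the mean of biological triplicates.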

SMILES	phospho-S6 immunofluorescence (z-score) (co-treatment: GDC0941 450 nM)	phospho-S6 immunofluorescence (z-score) (co-treatment: lapatinib 1 uM)	phospho-S6 immunofluorescence (z-score) (co-treatment: vehicle)
Cc1ccc2c(c1CCC(=O)O)CC[C@@H](NS(=O)(=O)c1ccc(Cl)cc1)C2 [Terutroban] (compound 10 µM)	-0.9	0.55	-0.1
OC[C@H]1O[C@@H](n2cnc3c(NCc4ccc(O)cc4)ncnc32)[C@H](O)[C@@H]1O [N6-(4-Hydroxybenzyl)adenosine] (compound 10 µM)	-0.95	1.31	0.96
CCN(CC)CCNC(=O)c1cc(Cl)c(N)cc1OC [Metoclopramide] (compound 10 µM)	-0.3	0.63	-0.11
Cc1cc(C(C)(C)C)c(O)c(C)c1CC1=NCCN1 [Oxymetazoline (hydrochloride)] (compound 10 µM)	0.28	-0.17	-0.03
NCCCCN(Cc1nc2ccccc2[nH]1)[C@H]1CCCc2cccnc21 [AMD-070 (hydrochloride)] (compound 10 µM)	-4.2	-3.44	-3.01
Clc1ccc2c(c1)N=C(N1CCNCC1)c1ccccc1N2 [N-Desmethylclozapine] (compound 10 µM)	-0.56	-3.16	-0.88
O=C1Cc2cc(CCN3CCN(c4nsc5ccccc45)CC3)c(Cl)cc2N1 [Ziprasidone (hydrochloride monohydrate)] (compound 10 µM)	-5.1	-9.79	-5.97
OCC1OC(n2cnc3c(NC4CCCCC4)ncnc32)C(O)C1O (stereo unspecified) [N6-Cyclohexyladenosine] (compound 10 µM)	-0.37	1.37	0.6
C[N+]1(C)CCC(=C(c2ccccc2)c2ccccc2)CC1 [Diphenmanil (methylsulfate)] (compound 10 µM)	0.46	0.06	0.8
O=C(O)CC1CCC2(CC1)CCN(c1cc(OC(F)(F)F)ccc1Cl)CC2 (compound 10 µM)	0.09	0.11	0.22
CN1CCC(OC(c2ccccc2)c2ccccc2)CC1 [Diphenylpyraline (hydrochloride)] (compound 10 µM)	0.68	0.42	-0.04
CCCCCCOc1nsnc1C1=CCCN(C)C1 [Xanomeline (oxalate)] (compound 10 µM)	-0.72	-0.5	1.16
Clc1cccc(Cl)c1NC1=NCCN1 [Clonidine (hydrochloride)] (compound 10 µM)	0.37	0.75	1.03
CN(C)C(=O)CCSC(SCCC(=O)O)c1cccc(/C=C/c2ccc3ccc(Cl)cc3n2)c1 (stereo unspecified) [MK-571 (sodium salt)] (compound 10 µM)	-0.65	0.9	1.28
CC(C)(C)NC[C@H](O)COc1nsnc1N1CCOCC1 [(S)-Timolol (Maleate)] (compound 10 µM)	-0.17	0.33	-0.06
CN(C)CCOC(C)(c1ccccc1)c1ccc(Cl)cc1 (stereo unspecified) [Chlorphenoxamine] (compound 10 µM)	-4.26	-7.36	-4.5
OCCN1CCN(CCCN2c3ccccc3Sc3ccc(C(F)(F)F)cc32)CC1 [Fluphenazine (dihydrochloride)] (compound 10 µM)	-3.94	-6.77	-2.87
CSc1ccc2c(c1)N(CCC1CCCCN1C)c1ccccc1S2 (stereo unspecified) [Thioridazine (hydrochloride)] (compound 10 µM)	-5.09	-8.27	-7.88
c1ccc(NCc2ccc(CNc3ccccn3)cc2)nc1 (compound 10 µM)	0.88	-0.48	0.72
CC(C)OC(=O)N1CCC(Oc2ncnc3c2cnn3-c2ccc(S(C)(=O)=O)cc2F)CC1 (compound 10 µM)	-0.32	-0.15	-0.38
CCCCCNC(=N)N/N=C/c1c[nH]c2ccc(OC)cc12 [Tegaserod (maleate)] (compound 10 µM)	-6	-12.1	-10.3
CN1CCN(CCc2ccc(Cl)c(Cl)c2)CC1 [BD1063 (dhydrochloride)] (compound 10 µM)	0.51	-1.56	-0.49
CCCCOc1ccc(C(=O)Nc2ccc(F)cc2F)cc1 (compound 10 µM)	-0.51	-1.06	0.89
Cc1ccc(N(CC2=NCCN2)c2cccc(O)c2)cc1 [Phentolamine (mesylate)] (compound 10 µM)	-0.17	1.1	-0.58
Cc1cc(C)nc(NS(=O)(=O)c2ccc(NC(=S)NC(=O)COc3ccc(Br)cc3Cl)cc2)n1 (compound 10 µM)	0.46	-0.41	0.28
C[C@H](N)[C@H](O)c1cccc(O)c1 [Metaraminol (tartrate)] (compound 10 µM)	0.64	0.89	0.73

SMILES	phospho-S6 immunofluorescence (z-score) (co-treatment: GDC0941 450 nM)	phospho-S6 immunofluorescence (z-score) (co-treatment: lapatinib 1 uM)	phospho-S6 immunofluorescence (z-score) (co-treatment: vehicle)
CN(C)CCCN1c2ccccc2CCc2ccc(Cl)cc21 [Clomipramine (hydrochloride)] (compound 10 µM)	-1.98	-3.26	-1.14
CC(C)C[C@H](NC(=O)CNC(=O)[C@H](Cc1ccc(O)cc1)NC(=O)[C@H](CO)NC(=O)[C@H](Cc1c[nH]c2ccccc12)NC(=O)[C@H](Cc1cnc[nH]1)NC(=O)[C@@H]1CCC(=O)N1)C(=O)N[C@@H](CCCNC(=N)N)C(=O)N1CCC[C@H]1C(=O)NCC(N)=O [Gonadorelin (acetate)] (compound 10 µM)	-0.45	0.57	0.07
CC[C@@H]1C(=O)OC[C@@H]1Cc1cncn1C [Pilocarpine (Hydrochloride)] (compound 10 µM)	-0.79	-0.13	-0.68
CC(C)(C)NCC(O)c1ccc(O)c(CO)c1 (stereo unspecified) [Salbutamol (hemisulfate)] (compound 10 µM)	0.44	1.46	0.8
COCCCN1CCC(NC(=O)c2cc(Cl)c(N)c3c2OCC3)CC1 [Prucalopride (succinate)] (compound 10 µM)	-1.08	-0.3	-1.84
CN(C)CCSSCCNC(=O)C1CCN(C(=O)CSc2ccc(Cl)cc2)CC1 [6H05 (trifluoroacetate)] (compound 10 µM)	-1.17	2.33	-0.23
COC(c1ccccc1)(c1ccccc1)[C@H](Oc1nc(C)cc(C)n1)C(=O)O [Ambrisentan] (compound 10 µM)	1.18	0.5	-0.07
CCC/N=C1\S/C(=C\c2ccc(OC[C@H](O)CO)c(Cl)c2)C(=O)N1c1ccccc1C [Ponesimod] (compound 10 µM)	-0.8	0.52	1.07
CCN1CCCC1CNC(=O)c1cc(S(N)(=O)=O)ccc1OC (stereo unspecified) [Sulpiride] (compound 10 µM)	-0.13	0.19	0.05
NC(=O)C(c1ccccc1)(c1ccccc1)[C@@H]1CCN(CCc2ccc3c(c2)CCO3)C1 [Darifenacin (hydrobromide)] (compound 10 µM)	-1.6	-1.5	0.03
CC(C)OC(=O)CCC/C=C\C[C@@H]1[C@@H](CC[C@@H](O)CCc2ccccc2)[C@H](O)C[C@@H]1O [Latanoprost] (compound 10 µM)	0.61	-0.08	-0.18
CC(=O)OC(C)C[N+](C)(C)C (stereo unspecified) [Methacholine (chloride)] (compound 10 µM)	0.63	0.47	1
COc1ccc2c(c1OC)C(=O)O[C@@H]2[C@H]1c2c(cc3c(c2OC)OCO3)CCN1C [Noscapine] (compound 10 µM)	0.49	0.12	0.47
CC(C)NCC(O)COc1ccc(CC(N)=O)cc1 (stereo unspecified) [Atenolol] (compound 10 µM)	0.35	1.32	0.52
Cc1ccc(-c2n[nH]c3c2C(c2cccc(O)c2)N(c2ccc(C(=O)O)cc2)C3=O)cc1 (stereo unspecified) (compound 10 µM)	0	0.5	-0.12
OCCOCCN1CCN(C(c2ccccc2)c2ccc(Cl)cc2)CC1 (stereo unspecified) [Hydroxyzine (dihydrochloride)] (compound 10 µM)	0.45	-0.69	0.24
CCN(CC)Cc1ccc(C(=O)N(CCc2ccccc2OC)[C@@H]2CCNC2)cc1 (compound 10 µM)	0.19	0.1	0.12
COc1ccccc1OCCNCC(O)COc1cccc2[nH]c3ccccc3c12 (stereo unspecified) [Carvedilol] (compound 10 µM)	-4.07	-4.63	-3.59
CCCCC[C@H](O)/C=C/[C@H]1[C@H](O)CC(=O)[C@@H]1CCCCCCC(=O)O [Prostaglandin E1] (compound 10 µM)	-0.04	1.48	-0.27
CCCN(CCc1cccs1)[C@H]1CCc2c(O)cccc2C1 [Rotigotine (Hydrochloride)] (compound 10 µM)	-0.16	0.3	-0.63
CC[C@H](NC(=O)c1c(C)c(-c2ccccc2)nc2ccccc12)c1ccccc1 (compound 10 µM)	-4.55	-3.25	-1.64
C[C@]12CCC(=O)C=C1CC[C@@H]1[C@@H]2[C@@H](O)C[C@@]2(C)[C@H]1CC[C@]2(O)C(=O)CO [Hydrocortisone] (compound 10 µM)	-4.8	-4.13	-2.96
O=C(O)Cn1c2c(c3cc(F)ccc31)CN(C(=O)c1cccc3ccccc13)CC2 [Setipiprant] (compound 10 µM)	0.42	0.74	-0.03
Cc1nc2ccc(NC(=O)Nc3ccnc4cccnc34)cc2o1 (compound 10 µM)	0.6	-1.8	0.79
O=C(O)COCCN1CCN(C(c2ccccc2)c2ccc(Cl)cc2)CC1 (stereo unspecified) [Cetirizine (dihydrochloride)] (compound 10 µM)	-0.15	0.74	0.52
COc1ccc(CC(C)NCC(O)c2ccc(O)c(NC=O)c2)cc1 (stereo unspecified) [Formoterol (Fumarate)] (compound 10 µM)	1.08	0.77	0.16
